Among the data in PubChem BioAssay (NCATS) are Potency and activity change, negative = cytotoxicity values, retold here.

SMILES strings stand for the structures. Inconclusive results are not listed. A call without a number means that no potency is given here. Active and inactive are the calls of the source. The call rests on the fitted dose curve; in most records, active means well fitted cell-killing curve with a large enough effect; inconclusive means small, poorly fitted or top-dose-only effect, or effect the other way; inactive means flat fitted curve, though single readings scatter.

The assay deals with C33A. Description: Primary qHTS to identify gynecologic anti-cancer compounds using libraries of approved drugs and bioactive compounds (AID 1345084). Further: nearly all actives have a fitted effect of over 55% in size. Conditions: Gynecologic cancer cell panel viability, ATPlite luminescence, 48 h; series mostly up to 57.5 µM. In a few lines:
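Cells, 1,000 per well, plated 16 h, then exposed 48 h at 37 C to compounds. Viability by ATPlite luminescence after 15 min at room temperature.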
Turning to `C=C(C)[C@H]1C[C@@H](O)C(=C)CC[C@@H](O)C(=C)[C@@H](O)C1`, the Potency result was “inactive”.

For `CC(=O)OC[C@]12[C@H](OC(C)=O)C(=O)[C@@H]3[C@@H](OC(C)=O)[C@@]14O[C@@]3(C)COC(=O)c1cccnc1[C@@H](C)[C@H](C)C(=O)O[C@@H]([C@H](OC(C)=O)[C@@H]2OC(C)=O)[C@]4(C)O`, the Potency result is “inactive”.

As to `CCOC(=O)[C@H]1O[C@@H]1C(=O)N[C@@H](CC(C)C)C(=O)NCCC(C)C`, the Potency result was “inactive”.

Take `C=C1C[C@]23C[C@H]1CC[C@H]2[C@]1(C)CCC[C@@]2(CO)C(=O)O[C@H]([C@H]21)[C@@H]3O`: the Potency result is “inactive”.

Turning to `COc1ccc(/C=C/C(=O)O[C@@H]2[C@@H](OC(C)=O)[C@@H](OC(C)=O)[C@H](O[C@H]3[C@@H]4C=CO[C@@H](O[C@@H]5O[C@H](CO)[C@@H](O)[C@H](O)[C@H]5O)[C@@H]4[C@@]4(CO)O[C@@H]34)O[C@H]2C)cc1O`, the Potency result is “inactive”.

As to `O=C(O[C@@H]1O[C@H](CO)[C@@H](O)[C@H](O)[C@H]1O)c1c(O)cc(O)cc1/C=C/c1ccccc1`, the Potency entry is “inactive”.

Regarding `COC(=O)C1=COC(O[C@@H]2O[C@H](CO)[C@@H](O)[C@H](O)[C@H]2O)/C(=C\COC(=O)c2ccc(OC3OC(CO)C(O)C(O)C3O)c(OC)c2)C1CC(=O)OCCc1ccc(O)cc1` (some centres undefined), the activity change, negative = cytotoxicity is 7.7% [at 11.6 µM] (inactive).

In the case of `CC(C)=CCC/C(C)=C/CC/C(C)=C/CC[C@]1(C)CCc2cc(O)cc(C)c2O1`, the Potency result was “inactive”.

As to `C=C1CCC2C(C)(C)C(O)CCC2(C)C1CCC(C)CCOC(=O)CCC(=O)O` (centres undefined), the Potency result is “inactive”.
